The values that follow come from the supplement of paper PMC3334620.

Over roughly 33,000 sequences, “E-score (-0.5 to 0.5)” has its median near -0.015; the highest 2% begin near 0.3. The sample as a whole holds a higher share of the highest values than the screen did.

The target of the assay is T1, Abf1 (UniProt P14164).
T1 sequence: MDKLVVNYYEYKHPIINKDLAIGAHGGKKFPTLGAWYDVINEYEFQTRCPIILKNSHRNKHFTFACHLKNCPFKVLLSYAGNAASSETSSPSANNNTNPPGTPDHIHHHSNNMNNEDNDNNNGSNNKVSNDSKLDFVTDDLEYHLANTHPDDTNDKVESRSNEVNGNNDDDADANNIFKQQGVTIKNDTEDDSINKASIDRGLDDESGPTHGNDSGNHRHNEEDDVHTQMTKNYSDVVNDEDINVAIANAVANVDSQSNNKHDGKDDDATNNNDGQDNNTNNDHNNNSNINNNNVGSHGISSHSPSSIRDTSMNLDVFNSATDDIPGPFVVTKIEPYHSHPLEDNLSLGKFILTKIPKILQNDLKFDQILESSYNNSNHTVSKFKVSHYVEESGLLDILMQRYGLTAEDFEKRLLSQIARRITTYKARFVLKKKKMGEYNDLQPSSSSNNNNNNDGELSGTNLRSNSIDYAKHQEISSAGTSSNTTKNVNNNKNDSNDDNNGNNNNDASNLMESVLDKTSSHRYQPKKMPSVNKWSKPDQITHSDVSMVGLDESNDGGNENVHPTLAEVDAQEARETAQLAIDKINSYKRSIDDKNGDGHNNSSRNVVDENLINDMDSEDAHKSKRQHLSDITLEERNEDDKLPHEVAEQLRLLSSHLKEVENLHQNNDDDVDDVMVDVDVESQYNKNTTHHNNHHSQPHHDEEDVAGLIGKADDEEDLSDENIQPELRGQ
Kind of assay: PBM E-score (8-mer binding enrichment) (E-score (-0.5 to 0.5)); higher = stronger / more preferred TF binding. Conditions: protein concentration: 200 nM; construct: GST-full length. In short, it runs like this: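 Yeast transcription factors, full-length or as DNA-binding domains, were expressed with a GST tag using PURExpress in vitro transcription/translation. At about 100-200 nM they were applied to universal all-10-mer Agilent arrays, double-stranded by primer extension on fresh or once-stripped slides. Fluorescent anti-GST detected bound protein, and masliner normalised the scans. E-scores for ungapped eight-base words, pooled with reverse complements, came from the Universal PBM Analysis Suite.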
For GAAGTGAA, the “PBM E-score” value is 0.064.
For CTCCTGAC the value was 0.0261; for AACTAGAG, -0.159; for GTCGTACA, 0.383.
For ACCCCCGT the value was -0.0911; for CCGCACGA, 0.376.
For CTTCTATC the value was 0.0251.
On to CCGAACCA, for which the “PBM E-score” value stood at -0.231.
As to CCAAAAGC, the “PBM E-score” value was found to be -0.0875.
For CGAATGAA the value was -0.164; for ACACCCGT, -0.04.
For AGGGCGCC the value was -0.0691; for CGTGCAAA, 0.337; for AGTACGTC, 0.125.
With TTTGCAAA, the “PBM E-score” value amounted to 0.0778.
In the case of AGTATTTC it was 0.209.
In the case of AATCGTCT it was 0.269; in that of ATCACCGG, 0.101; in that of AGCAGTAC, -0.0878.
In the case of GCGTGCAC, the “PBM E-score” value worked out at -0.0221.
For AGGAGGTG the value was -0.248.
In the case of ATACAGTG, the “PBM E-score” value was 0.011.
As to AGTCGTAC, the “PBM E-score” value amounted to 0.169.
For CTATGATA the value was 0.143; for AGCCGGTA, -0.013; for CGTACGTA, 0.266.
In the case of CCCGTACA, the “PBM E-score” value was 0.263.
As to CCGAGGTC, the “PBM E-score” value was -0.0891.
On to AACGGGGC, for which the “PBM E-score” value was -0.0372.
As for AACCGGTC, the “PBM E-score” value was -0.154.
CTGGGTAA: the “PBM E-score” value is -0.0825.
For CTCATTAA the value was 0.148.
For GCTGTCAC the value was 0.197.
For AAGACATA the value was 0.103.
With AGTTAACT, the “PBM E-score” value stood at -0.0757.
In the case of AGTACATA it was 0.0814.
Take CGCCGTAC: the “PBM E-score” value is 0.315.
In the case of TCTCATCA it was 0.145.
In the case of CGTACATC it was 0.134; in that of CTACGTAC, 0.297.
For CGTTCGTC the value was 0.358; for ATCGTTGA, 0.208.
Regarding AATCACTA, the “PBM E-score” value is 0.359.
In the case of GACTCATA it was -0.0291; in that of TACGTTAA, 0.132.
In the case of ATCGTCGA it was 0.289; in that of ACGATATG, 0.304.
For AAATATGT the value was 0.334.
As for CATGATAA, the “PBM E-score” value stood at 0.356.
In the case of ATCGCAGC, the “PBM E-score” value came to -0.0387.
As for CGCGCAGA, the “PBM E-score” value is 0.103.
On to ACATCAGT, for which the “PBM E-score” value was -0.0164.
On to AACCGTGG, for which the “PBM E-score” value was -5e-05.
In the case of ACGATAAG it was 0.243; in that of AGATAAGA, 0.194; in that of AGTAGTTG, 0.067.
In the case of AAAACGAC it was 0.323; in that of TGATAACA, 0.341.
For AAGACCGG the value was -0.0657; for ACACTCAA, 0.123.
For the sequence GTACGAAC, the “PBM E-score” value stood at 0.418.
In the case of GCCAGCCC it was -0.375; in that of GATCTTGC, 0.0639.
ACCCGGGT: the “PBM E-score” value was -0.155.
Regarding CTACGAAC, the “PBM E-score” value is 0.275.
For GTACTGCA, the “PBM E-score” value stood at -0.101.
CAAATCAC: the “PBM E-score” value came out at 0.19.
With CAACCGAG, the “PBM E-score” value worked out at -0.0944.
In the case of GCCGTAAC, the “PBM E-score” value was 0.211.
For the sequence CGTCACTC, the “PBM E-score” value is 0.173.
In the case of ATGCACGG it was 0.258.
For AAGAAAAA the value was -0.0775; for ATTACGAA, 0.281.
On to AAACCTGC, for which the “PBM E-score” value was -0.168.
For ATAACGGG the value was 0.0588.
In the case of ATGTGAAG it was 0.164.
As to ACTGATAT, the “PBM E-score” value is 0.108.
For the sequence CGATATTC, the “PBM E-score” value is 0.225.
Consider GGGTGCTA, for which the “PBM E-score” value is -0.118.
In the case of CACAAAGA it was 0.0323; in that of AATTCCGT, 0.115; in that of GTAGGGTA, 0.0591.
In the case of AACGAACG it was 0.144; in that of ATTGACGC, -0.156; in that of CGATATAA, 0.203.
In the case of GAGCCTAC, the “PBM E-score” value amounted to -0.171.
For CATAGAAA the value was 0.105; for AATGATGT, 0.325.
In the case of CATACGAA it was 0.267; in that of AATTTCGT, 0.36.
In the case of CTCGTTTA it was 0.0984; in that of ATCGGGTC, -0.0582.
As to ATGATAAC, the “PBM E-score” value is 0.339.
For CTACGAAA, the “PBM E-score” value is 0.122.
